Source: PubChem
CD11b adhes enh – enhancers of human CD11b/CD18 binding to fibrinogen. P05107+P11215. K562 CD11b/CD18 adhesion to fibrinogen, ATPlite luminescence. activation, % at 10 µM. actives 0.07% (n = 93,000). AID 1499;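 active = 10 µM primary screen giving 50% or more activity, confirmed by 40% or more on retest at that dose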
Target sequence (P05107 whole entry, looked up, other chains not shown): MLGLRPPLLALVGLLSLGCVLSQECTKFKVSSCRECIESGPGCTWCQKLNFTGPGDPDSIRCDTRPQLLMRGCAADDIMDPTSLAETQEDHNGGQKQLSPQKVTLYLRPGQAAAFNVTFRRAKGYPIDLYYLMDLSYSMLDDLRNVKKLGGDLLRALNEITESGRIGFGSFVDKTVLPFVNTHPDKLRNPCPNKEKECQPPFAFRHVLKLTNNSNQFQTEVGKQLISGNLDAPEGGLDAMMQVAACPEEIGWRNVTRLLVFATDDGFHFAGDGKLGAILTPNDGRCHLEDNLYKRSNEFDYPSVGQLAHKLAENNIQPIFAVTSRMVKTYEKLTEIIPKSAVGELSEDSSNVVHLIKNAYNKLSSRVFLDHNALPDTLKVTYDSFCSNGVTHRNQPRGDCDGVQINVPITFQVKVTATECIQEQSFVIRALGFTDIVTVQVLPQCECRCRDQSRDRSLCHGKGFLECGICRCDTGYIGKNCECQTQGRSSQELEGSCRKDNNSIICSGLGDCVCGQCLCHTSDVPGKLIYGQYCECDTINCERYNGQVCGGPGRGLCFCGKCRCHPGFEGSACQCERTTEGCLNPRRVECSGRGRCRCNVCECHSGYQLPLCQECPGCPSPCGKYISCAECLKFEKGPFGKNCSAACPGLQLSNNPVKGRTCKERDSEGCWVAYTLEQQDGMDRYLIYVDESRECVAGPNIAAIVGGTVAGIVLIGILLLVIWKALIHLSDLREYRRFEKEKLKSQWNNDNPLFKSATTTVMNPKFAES
FAK blocker – blocks human focal adhesion kinase activity; inhibition, %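 (tested at 7 µM)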; Q05397; actives 0.84% (n = 97,000); biochemical FAK kinase activity assay
D1 allo mod – allosteric modulators of human D1 dopamine receptor. P21728. HEK293 D1, CRE-luciferase, dopamine EC30 potentiation; actives deviate in either direction. B-score at 10 µM. actives 5.9% (n = 58,000);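 active = luminescence count or its row- and column-corrected plate score outside the 99.7% band of the plate's sample wells, on either side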
Mac1 fbg inh – CD11b/CD18-fibrinogen binding inhibition. P05107+P11215. K562 CD11b/CD18 adhesion to fibrinogen, ATPlite luminescence; Mn2+ added to activate the integrin. inhibition, % at 10 µM. actives 0.54% (n = 93,000). AID 1497;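 active = primary inhibition of 50% or more at 10 µM, then 40% or more on retest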
PTK2B oligo ant – antagonists of human Pyk2 oligomerization. Q293 cells, Pyk2 FERM NanoBiT luminescence; active compounds read low. z-score (the deposit names both 25 µM and 10 µM). actives 0.83% (n = 99,000). AID 1347419;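 active = Z-score of -3 or lower, scaled per plate to the spread of control and sample wells; inactive = z-score above -3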;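 note: negative z-score means lost luminescence so less FERM oligomerization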
hDAT+cocaine – changed human dopamine transporter uptake under cocaine IC80; Q01959; LLC-PK1 hDAT cells, [14C]-dopamine uptake with cocaine IC80; actives deviate in either direction; B-score at 10 µM; actives 1.3% (n = 110,000); AID 449768;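 active = Z score or B-score, a plate-position-corrected score, falls beyond the plate's 99.7% confidence bounds, in either direction; inactive = both scores lie inside the 99.7% bounds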
D1 mod confirm – confirmation of human D1 dopamine receptor allosteric modulators. shares compounds with D1 allo mod. HEK293 D1 CRE-luciferase, dopamine EC30 potentiation; active compounds read high. luminescence at 10 µM. actives 88% (n = 2,200). AID 642;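 active = luminescence in either of two replicates above the same-plate mean plus 3 SD of the low-dose dopamine control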
D1 no dopamine – activates D1 CRE-luciferase signal without dopamine present. shares compounds with D1 allo mod. HEK293 D1 CRE-luciferase, luminescence, no dopamine; active compounds read high. luminescence at 10 µM. actives 0.8% (n = 1,900). AID 646; in the data active = luminescence above about 3900
Isoprot counter – counter-screen for D1 modulators: isoproterenol response in HEK293 cells | shares compounds with D1 allo mod | HEK293 D1 CRE-luciferase, isoproterenol EC30 counter-screen | calls only at 10 µM | actives 63% (n = 2,200);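 active = luminescence in either replicate above plate mean of wells with a partly effective reference agonist dose plus 3 SD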;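 note: isoproterenol raises cAMP through native beta-adrenoceptor Gs so signal bypasses D1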
FAK inh confirm – FAK (human) inhibition confirmed. shares compounds with FAK blocker. FAK kinase biochemical inhibition assay. inhibition, % at 7 µM. actives 28% (n = 750). AID 794
Of the large screens only hits and unclear results are named; the others gave an inactive call (follow-up assays come after a bar, where shown). Shown is part of a subset that was picked to be rich in hits. Cut-off read from the data, not from the text of the source, unless noted: active = inhibition above about 19%; inactive = the rest.

Cc1ccc(Cc2c(C)nc3nc(SCC(=O)N4CCC5(CC4)OCCO5)nn3c2C)cc1	none (no result: D1 allo mod)
Cn1cnc(CCN)c1	none (no result: CD11b adhes enh, FAK blocker, D1 allo mod, Mac1 fbg inh, PTK2B oligo ant)
COc1ccc2c(c1)c(C(=O)O)c(C)n2CC(C)C	none (no result: D1 allo mod)
CCCCn1c(C)c(C(=O)O)c2cc(OC)ccc21	FAK blocker 31.8 | FAK inh confirm inactive
CCCNC(=O)N1[C@H]2CC[C@@H]1C(C(=O)OC)=C(c1ccccc1)C2	none (no result: CD11b adhes enh, FAK blocker, D1 allo mod, Mac1 fbg inh, PTK2B oligo ant)
O=c1[nH]c(=O)n(Cc2ccc(F)cc2)c(O)c1C=NCCCN1CCOCC1	none
COc1ccc(P2(=O)Nc3ccccc3N2)cc1	FAK blocker 39.8 (no result: CD11b adhes enh, D1 allo mod, Mac1 fbg inh) | FAK inh confirm inactive
CCCCn1c(O)c(C(CC)=Nc2ccc(C(=O)O)cc2)c(=O)[nH]c1=O	none (no result: CD11b adhes enh, Mac1 fbg inh)
Nc1c(C(=O)NC2CCCC2)c2nc3ccccc3nc2n1CC1CCCO1 (configuration not stated)	FAK blocker 35.5 (no result: D1 allo mod) | FAK inh confirm inactive
O/N=C/c1c[nH]c2ccccc12	FAK blocker 37.9 | FAK inh confirm inactive
CCCC/C(=N\O)c1c[nH]c2ccccc12	none (no result: D1 allo mod)
CCC(=NCc1ccco1)c1c(O)n(C2CCCCC2)c(=O)[nH]c1=O	D1 allo mod 13.8 | D1 mod confirm 16640 | D1 no dopamine inactive | Isoprot counter active
CCOC(=O)C1(c2ccccc2)CCN(CCC(C#N)(c2ccccc2)c2ccccc2)CC1	none (no result: CD11b adhes enh, FAK blocker, D1 allo mod, Mac1 fbg inh, PTK2B oligo ant)
CCC(=NCCO)c1c(O)n(-c2ccc(Cl)cc2)c(=O)[nH]c1=O	none
C=C1C(=O)[C@@]23C[C@H]4[C@@H]5[C@@]6(C)CCC[C@@]57[C@@H]2[C@@H](O)[C@@H]1C[C@H]3[C@H]7N4C6	none (no result: CD11b adhes enh, FAK blocker, D1 allo mod, Mac1 fbg inh, PTK2B oligo ant)
O=C1C(=O)c2ccccc2-c2ccccc21	FAK blocker 59.4, Mac1 fbg inh 60.2 (no result: D1 allo mod, PTK2B oligo ant) | FAK inh confirm 58.9
CCCCn1c(O)c(C(CC)=NCc2ccc3c(c2)OCO3)c(=O)[nH]c1=O	D1 allo mod 7.36 | D1 mod confirm 12520 | D1 no dopamine inactive | Isoprot counter active
CC[N+](C)(CC)CCCOC(=O)C(O)(c1ccccc1)C1CCCCC1 (configuration not stated)	none (no result: CD11b adhes enh, D1 allo mod, Mac1 fbg inh)
COCCNC(=O)c1c(N)n(CCC(C)C)c2nc3ccccc3nc12	FAK blocker 26.1 (no result: D1 allo mod) | FAK inh confirm inactive
N#CCCn1cc(C(=O)Nc2ccccc2Br)c(-c2ccc([N+](=O)[O-])cc2)n1	none (no result: FAK blocker, D1 allo mod, PTK2B oligo ant, hDAT+cocaine)
CCCCNC(=O)c1c(N)n(CCCOC)c2nc3ccccc3nc12	none (no result: FAK blocker)
CC(C)CCn1c(N)c(C(=O)NCc2cccs2)c2nc3ccccc3nc21	FAK blocker 23.4 (no result: D1 allo mod) | FAK inh confirm inactive
CCCN(CCC)C1Cc2cc(OC)c(OC)cc2C1	none (no result: CD11b adhes enh, FAK blocker, D1 allo mod, Mac1 fbg inh, PTK2B oligo ant)
Nc1ccccc1C(=O)OC1CSC1	none
CC(C)CNC(=O)c1c(N)n(Cc2ccc3c(c2)OCO3)c2nc3ccccc3nc12	FAK blocker 31.0 (no result: D1 allo mod) | FAK inh confirm inactive
COc1ccc(Cn2c(N)c(C(=O)NCc3ccco3)c3nc4ccccc4nc32)cc1OC	FAK blocker 33.7 (no result: hDAT+cocaine) | FAK inh confirm inactive
